Experimental findings from PubChem BioAssay (NCATS) are described below.

Several values for one entry are separate records, joined by “and”; a condition that tells them apart may be missing. Equal entries are not always repeated. Unmarked numbers belong to inactive results. Results filed as inconclusive are left out. Entries that show only a call come without a potency. Activity calls are given as the source filed them. Unless noted, calls follow the shape of the dose curve; as a rule, active = well fitted curve in the direction sought with a large enough effect; inconclusive = small, poorly fitted or top-dose-only effect, or another doubt; inactive = no such curve, though single readings can be large; an effect the other way counts as inactive or inconclusive.

For test [1], the target named is Calcium and integrin-binding protein 1 (Homo sapiens) (UniProt Q99828). As to the kind of experiment: Primary qHTS for Identification of Calcium Integrin Binding Protein 1 (CIB1) Competitor (AID 1508620). Also: potency is read from the fitted curve at half-maximal effect.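 As to activity change, negative = inhibition: GST tagged CIB1 binding a fluorescein labelled alphaIIb integrin peptide tracer; top concentration of the series differs between compounds.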 A digest of the protocol: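 CIB1-GST (1 uM final) and compound incubated 15 min at room temperature before adding FITC-alphaIIb peptide tracer (100 nM final). Competition for binding read by fluorescence polarization (ex 480, em 540) after another 15 min at room temperature.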
(In general: In qHTS, concentration-response curves come from the screen itself.)

Test [2] deals with Protein phosphatase 1D (Homo sapiens) (UniProt O15297). The test can be described thus: RapidFire Mass Spectrometry qHTS Assay for Modulators of WT P53-Induced Phosphatase 1 (WIP1) (AID 1347424).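 Also: amount of dephosphorylated VEPPL-S-QETFS peptide product formed by WIP1; potency is read from the fitted curve at half-maximal effect.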 In outline:
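10 nM WIP1 + cpd, 1 h RT; + 2 uM VEPPL-pS-QETFS, 5 min RT; stop 0.5% formic acid; labelled product standard 1 uM; RapidFire MS. Buffer 50 mM Tris pH 7.5, 30 mM MgCl2, 1 mM TCEP.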

Test [3] is described as follows: Primary qHTS for inhibitors of La Crosse Virus (LACV) - induced cell death in SH-SY5Y cells (AID 1508616).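 Also: top concentration of the series differs between compounds; higher means more rescue of cells from virus-induced death.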 A digest of the protocol:
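Readout was luminescence from ATPLite 1step added after a 6-day LACV infection (0.01 MOI) of SH-SY5Y cells that had received pin-transferred compound 24 hr after seeding.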

The nature of test [4]: Primary qHTS for small molecule stabilizers of the endoplasmic reticulum resident proteome: Secreted ER Calcium Modulated Protein (SERCaMP) assay (AID 1508630). Also: potency is read from the fitted curve at half-maximal effect. In outline:
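GLuc-SERCaMP-expressing SH-SY5Y cells, pretreated 16 h with compound, are challenged with thapsigargin to empty ER calcium stores; after 4 h, coelenterazine is added directly to the medium and luminescence is imaged.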

Test [5] in a line: A High-Content qHTS Against Drug Library for the Identification of Small Molecules that Inhibit DYT1 Early Onset Primary Dystonia-Associated Cell Pathology (AID 1645839; calls by dose curve; also: series mostly up to about 46 µM). A digest of the protocol:
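In this high-content image screen, delE TorsinA mislocalization in inducible Flp-In 293 cells is scored as %pathology, with cell count serving as the counterscreen. Compound exposure lasts 48 h under tetracycline induction in reduced-serum medium.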

Test [6] deals with Cytochrome P450 2D6 (Homo sapiens) (UniProt P10635). As to the kind of experiment: Cytochrome P450 family 2 subfamily D member 6 (CYP2D6) small molecule antagonists: luciferase biochemical (cell-free) qHTS assay (AID 1645840; active = well fitted curve in the direction sought with a large enough effect in the repeat runs; an effect the other way counts as inactive or inconclusive; also: nearly all actives have a fitted effect of over 55% in size; also: potency is read from the fitted curve at half-maximal effect; as to activity change, negative = inhibition: series mostly up to about 57 µM). A digest of the protocol: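 P450-Glo luminescent screen: recombinant CYP2D6 enzyme–proluciferin substrate mix preincubated with compound 10 min at room temperature, then NADPH regeneration added for 1 h at room temperature. Detection reagent added for 20 min; luciferin light read as relative luminescence units.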

The target in test [7] is Cytochrome P450 2C9 (Homo sapiens) (UniProt P11712). The test can be described thus: Cytochrome P450 family 2 subfamily C member 9 (CYP2C9) small molecule antagonists: luciferase biochemical (cell-free) qHTS assay (AID 1645842; active = well fitted curve in the direction sought with a large enough effect in the repeat runs; an effect the other way counts as inactive or inconclusive; also: nearly all actives have a fitted effect of over 55% in size; also: potency is read from the fitted curve at half-maximal effect; as to activity change, negative = inhibition: series mostly up to about 57 µM). A digest of the protocol: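 Luminescence, after 20 min with luciferin detection reagent, reflected CYP2C9 turnover during a 1 h NADPH-driven reaction at 37C. Enzyme-substrate mix contained 0.4% bovine serum albumin and was preincubated with compound 10 min at room temperature.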

Test [8] in a line: Primary qHTS for inhibitors of nuclear receptor binding SET domain protein 2 (NSD2) in an isogenic RCH-ACV NSD2 p.E1099K mutant (9B) (AID 1645876). Also: nearly all actives have a fitted effect of over 70% in size. Also: potency is read from the fitted curve at half-maximal effect.
A short description of test [9]: Validation qHTS assay for inhibitors of Activation Induced Cytidine Deaminase (AID): UDG Counterscreen signal (AID 1347427). A digest of the protocol:
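Counterscreen read of UDG activity (2 U/mL, 4/3x) in the FRET deamination format with AID (1 uM, 4/3x), DJC20/DJC23 substrates (250 nM, 4x), 4 h at room temperature. NaOH stop, fluorescence at 560 ex/665 em.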

In test [10] the target is Single-stranded DNA cytosine deaminase (Homo sapiens) (UniProt Q9GZX7). As to the kind of experiment: Validation qHTS assay for inhibitors of Activation Induced Cytidine Deaminase (AID): AID signal (AID 1347429). A digest of the protocol:
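In this coupled qHTS, AID deaminates a FRET-labelled ssDNA substrate in the presence of UDG over 4 hr at room temperature. Compounds span up to 114 uM final.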

The target in test [11] is Calcium and integrin-binding protein 1 (Homo sapiens) (UniProt Q99828). As to the kind of experiment: Validation qHTS for Identification of Calcium Integrin Binding protein 1 (CIB1) Competitor (AID 1508618). In outline: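 Displacement of FITC-alphaIIb peptide (100 nM) from CIB1-GST (1 uM) is monitored by polarization in quantitative HTS format; buffer carries 5 mM CaCl2 and 125 mM NaCl at pH 7.4, incubations are at room temperature.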

The target in test [12] is Papain (Carica papaya) (UniProt P00784). The test can be described thus: Primary qHTS assay for inhibitors of the protease papain (AID 1645873).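 Also: papain turnover of Z-FR-AMC read as the AMC fluorescence gain over 10 min; series mostly up to about 50 µM.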
Test [13] addresses Calcium and integrin-binding protein 1 (Homo sapiens) (UniProt Q99828). As to the kind of experiment: Confirmatory qHTS for Identification of Calcium Integrin Binding Protein 1 (CIB1) Competitor (AID 1508617). Also: nearly all actives have a fitted effect of over 65% in size. Also: potency is read from the fitted curve at half-maximal effect. A digest of the protocol: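 Confirmatory qHTS measures displacement of a FITC-alphaIIb peptide (100 nM) from CIB1-GST (1 uM) by fluorescence polarization. Calcium-containing HEPES buffer, pH 7.4; two 15 min room-temperature incubations.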

Test [14] can be described thus: Confirmatory qHTS for small molecule stabilizers of the endoplasmic reticulum resident proteome: Secreted ER Calcium Modulated Protein (SERCaMP) assay (AID 1508628).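 Also: SH-SY5Y cells given compound 16 h then thapsigargin 100 nM for 4 h; series mostly up to about 76 µM; nearly all actives have a fitted effect of over 40% in size.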 A digest of the protocol: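 We seeded SH-SY5Y-GLuc-SERCaMP cells, added compounds (three concentrations in the primary run, eleven up to 76.6 uM in confirmation), incubated 16 h, depleted ER calcium with thapsigargin, and read luciferase 4 h later.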

Chain of Calcium and integrin-binding protein 1 (Homo sapiens) (Q99828 whole entry, looked up): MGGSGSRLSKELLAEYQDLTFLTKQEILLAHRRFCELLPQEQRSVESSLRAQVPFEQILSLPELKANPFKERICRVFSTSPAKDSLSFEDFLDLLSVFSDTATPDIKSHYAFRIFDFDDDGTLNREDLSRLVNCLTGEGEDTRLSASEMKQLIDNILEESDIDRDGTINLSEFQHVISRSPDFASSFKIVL
Chain of Cytochrome P450 2C9 (Homo sapiens) (P11712 whole entry, looked up): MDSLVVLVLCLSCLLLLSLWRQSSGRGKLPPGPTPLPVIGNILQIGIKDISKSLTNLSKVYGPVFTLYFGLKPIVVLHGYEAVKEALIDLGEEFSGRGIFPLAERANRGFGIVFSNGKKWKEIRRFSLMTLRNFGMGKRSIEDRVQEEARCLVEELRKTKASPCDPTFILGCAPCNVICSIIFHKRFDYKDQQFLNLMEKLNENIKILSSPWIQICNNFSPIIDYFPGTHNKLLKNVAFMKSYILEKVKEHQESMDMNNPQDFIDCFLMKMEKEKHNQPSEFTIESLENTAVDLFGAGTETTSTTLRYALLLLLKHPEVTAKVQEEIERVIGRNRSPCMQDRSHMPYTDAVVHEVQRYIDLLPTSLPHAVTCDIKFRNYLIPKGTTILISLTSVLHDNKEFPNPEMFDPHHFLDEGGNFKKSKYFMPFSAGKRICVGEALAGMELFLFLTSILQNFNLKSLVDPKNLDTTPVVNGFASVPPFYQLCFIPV
Chain of Single-stranded DNA cytosine deaminase (Homo sapiens) (Q9GZX7 whole entry, looked up): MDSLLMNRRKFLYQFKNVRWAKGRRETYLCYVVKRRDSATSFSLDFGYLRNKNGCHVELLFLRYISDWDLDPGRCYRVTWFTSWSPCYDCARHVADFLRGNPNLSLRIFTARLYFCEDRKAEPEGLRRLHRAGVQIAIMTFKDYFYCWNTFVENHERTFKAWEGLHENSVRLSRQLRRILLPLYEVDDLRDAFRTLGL
Chain of Cytochrome P450 2D6 (Homo sapiens) (P10635 whole entry, looked up): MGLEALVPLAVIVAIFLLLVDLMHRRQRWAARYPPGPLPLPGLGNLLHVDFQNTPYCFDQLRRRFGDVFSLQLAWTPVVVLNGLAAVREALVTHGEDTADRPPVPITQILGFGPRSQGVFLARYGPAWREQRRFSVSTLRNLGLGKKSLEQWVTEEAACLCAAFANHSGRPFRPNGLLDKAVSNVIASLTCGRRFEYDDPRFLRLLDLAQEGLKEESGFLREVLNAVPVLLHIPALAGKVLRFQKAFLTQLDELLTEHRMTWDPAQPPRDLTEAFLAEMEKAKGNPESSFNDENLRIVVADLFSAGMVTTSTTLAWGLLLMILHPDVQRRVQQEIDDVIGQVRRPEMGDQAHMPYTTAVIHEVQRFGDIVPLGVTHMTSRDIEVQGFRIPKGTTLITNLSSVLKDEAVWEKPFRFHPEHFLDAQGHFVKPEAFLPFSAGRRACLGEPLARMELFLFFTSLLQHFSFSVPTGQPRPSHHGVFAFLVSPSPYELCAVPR
Chain of Papain (Carica papaya) (P00784 whole entry, looked up): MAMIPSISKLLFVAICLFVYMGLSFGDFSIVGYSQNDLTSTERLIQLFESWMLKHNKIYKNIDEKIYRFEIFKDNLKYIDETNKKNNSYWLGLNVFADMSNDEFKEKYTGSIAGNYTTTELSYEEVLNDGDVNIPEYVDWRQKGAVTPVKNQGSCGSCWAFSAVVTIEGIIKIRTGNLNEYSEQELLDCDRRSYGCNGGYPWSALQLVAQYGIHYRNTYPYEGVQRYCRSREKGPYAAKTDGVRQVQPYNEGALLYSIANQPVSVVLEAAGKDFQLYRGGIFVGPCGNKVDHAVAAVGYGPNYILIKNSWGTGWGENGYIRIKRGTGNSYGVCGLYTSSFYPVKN
Chain of Protein phosphatase 1D (Homo sapiens) (O15297 whole entry, looked up): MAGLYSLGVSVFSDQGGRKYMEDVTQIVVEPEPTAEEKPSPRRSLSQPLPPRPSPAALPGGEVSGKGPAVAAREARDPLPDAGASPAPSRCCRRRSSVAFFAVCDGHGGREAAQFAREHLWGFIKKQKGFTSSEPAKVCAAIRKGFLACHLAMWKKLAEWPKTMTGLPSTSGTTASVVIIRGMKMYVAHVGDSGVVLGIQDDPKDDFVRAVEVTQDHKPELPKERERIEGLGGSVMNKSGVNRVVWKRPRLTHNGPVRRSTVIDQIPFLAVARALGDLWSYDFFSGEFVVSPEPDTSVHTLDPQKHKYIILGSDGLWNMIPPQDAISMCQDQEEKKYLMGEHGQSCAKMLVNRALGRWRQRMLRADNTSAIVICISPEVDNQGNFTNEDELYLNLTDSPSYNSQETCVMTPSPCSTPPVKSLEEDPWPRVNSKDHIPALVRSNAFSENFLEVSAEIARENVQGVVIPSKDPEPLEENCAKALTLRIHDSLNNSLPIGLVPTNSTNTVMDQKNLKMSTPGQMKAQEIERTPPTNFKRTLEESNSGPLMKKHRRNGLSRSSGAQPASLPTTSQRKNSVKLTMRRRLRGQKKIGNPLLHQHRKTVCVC

Regarding `CC(C)N(CCCNC(=O)Nc1ccc(C(C)(C)C)cc1)C[C@H]1O[C@@H](n2cc(Br)c3c(N)ncnc32)[C@H](O)[C@H]1O`, the Potency result in [1] was “inactive”. As for `COc1cc(N2CCN(C)CC2)ccc1Nc1nc(N)c(C(=O)c2c(Cl)cccc2Cl)s1`, the Potency entry in [1] was “inactive”. Regarding `O=C(Nc1cccc2c(=O)cc(-c3nn[nH]n3)oc12)c1ccc(OCCCCc2ccccc2)cc1`, the Potency is 15.8 µM (active) in test [2], 15.5 µM (active) in [6] and 7.76 µM (active) in test [7]. Further, the result in [3] and in [5] was inactive. The Potency entry in test [1], in [4] and in test [8] was “inactive” in each case. For the compound `CC(C)c1onc(-c2c(Cl)cccc2Cl)c1COc1ccc(C=Cc2cccc(C(=O)O)c2)c(Cl)c1`, the Potency result in [1] is “inactive”. In the case of `CCC=CC[C@H]1C(=O)CC[C@@H]1CC(=O)OC`, the Potency entry in test [1] is “inactive”. Consider `CN(C)S(=O)(=O)c1ccc2c(c1)C(=Cc1cc3c([nH]1)CCCC3)C(=O)N2`, for which the Potency entry in test [1] is “inactive”. In the case of `CC(C)n1c(C=C[C@H](O)C[C@H](O)CC(=O)O)c(-c2ccc(F)cc2)c2ccccc21`, the Potency entry in test [1] was “inactive”. As for `C=C1[C@H](n2cnc3c(=O)[nH]c(N)nc32)C[C@H](O)[C@H]1CO`, the Potency entry in [1] was “inactive”.

For the compound `CN[C@@H]1[C@@H](O)[C@@H](O[C@@H]2[C@@H](O)[C@H](O[C@H]3O[C@H](CN)[C@@H](O)[C@H](O)[C@@H]3O)[C@@H](N)C[C@@H]2NC(=O)[C@@H](O)CN)OC[C@]1(C)O`, the Potency entry in [1] is “inactive”. For the compound `CC=C1C2C=C(C)CC1(N)c1ccc(=O)[nH]c1C2` (configuration not stated), the Potency entry in test [1] is “inactive”. The same measure, in the same setting: then `CC(O)=C(C#N)C(=O)Nc1ccc(C(F)(F)F)cc1`, with “inactive”; and `CCCCN(CCCC)CC(O)c1cc(Cl)cc2c1-c1ccc(Cl)cc1C2=Cc1ccc(Cl)cc1` (configuration not stated), with “inactive”. Take `CN(C)CCOc1ccc(C(=C(CCCl)c2ccccc2)c2ccccc2)cc1`: the Potency entry in test [1] was “inactive”. In the case of `C[C@H]1O[C@@H](n2cc(F)c(=O)[nH]c2=O)[C@H](O)[C@H]1O`, the outcome in [9] and in test [10] was inactive. In addition, the Potency result in [1] and in [4] was “inactive” in each case. Consider `N=C1SC(=Cc2ccc(-c3ccc4c(c3)C(=O)NC4=O)o2)C(=O)N1c1ccc(Br)cc1`, for which the Potency entry in test [1] was “inactive”. For `CCOC(=O)[C@H](CCc1ccccc1)N[C@@H](C)C(=O)N1CCCC1C(=O)O` (some centres not stated), the Potency result in [1] was “inactive”. Regarding `CC[C@H]1OC(=O)[C@H](C)[C@@H](O[C@H]2C[C@@](C)(OC)[C@@H](O)[C@H](C)O2)[C@H](C)[C@@H](O[C@@H]2O[C@H](C)C[C@H](N(C)C)[C@H]2O)[C@](C)(O)C[C@H](C)C(=NOCOCCOC)[C@H](C)[C@@H](O)[C@]1(C)O`, in test [1], the Potency entry was “inactive”. Still for that read-out and setting: then `CO[C@H]1O[C@@H]2O[C@@]3(C)CC[C@@H]4[C@@H](C)CC[C@@H]([C@H]1C)[C@@]24OO3`, with “inactive”. For the compound `O=C(C=Cc1ccc(O)cc1)c1ccc(O)cc1O`, the Potency result in [1] is “inactive”. On to `CNC(=O)[C@H](CC1=CN=C2C=CCC=C12)NC(=O)[C@@H](CC(=O)NO)CC(C)C`, for which the Potency result in test [1] was “inactive”. For `C=CCc1cccc(C=NNC(=O)CN2CCN(Cc3ccccc3)CC2)c1O`, the compound was classed as inactive in [9], in test [10], in [11] and in test [12]. Besides, the Potency result in test [1] and in test [4] was “inactive” each time. On to `CC1(C)[C@H]2CC[C@]3(C)[C@@H](C(=O)C=C4[C@@H]5C[C@@](C)(C(=O)O)CC[C@]5(C)CC[C@]43C)[C@@]2(C)CC[C@@H]1O`, for which the Potency entry in [1] was “inactive”. In the case of `OC[C@H]1O[C@@H](O[C@H]2[C@@H](O)[C@@](O)(CO)O[C@@H]2CO)[C@H](O)[C@@H](O)[C@@H]1O`, in test [1], the Potency entry was “inactive”. Turning to `Cc1nc(C(=O)NCC(=O)O)c(O)c2ccc(Oc3ccccc3)cc12`, the Potency result in [13], in test [6], in test [7] and in test [8] was “inactive” in each case.

For `CN(C)CCCNC(=O)c1ccc(-c2cc(O)c3ncccc3c2)cc1`, the Potency result in test [13] was “inactive”. For the same compound, the Potency in test [8] was 9.2 µM (active) and 10.5 µM (active).

`CC1C(=O)OC2C(O)C34C5CC(C(C)(C)C)C36C(OC(=O)C6O)OC4(C(=O)O5)C12O` (configuration not stated): the Potency entry in [1] was “inactive”. In the case of `CO[C@@H]1C(N(C)C(=O)c2ccccc2)C[C@H]2O[C@]1(C)n1c3ccccc3c3c4c(c5c6ccccc6n2c5c31)C(=O)NC4=O` (some centres not stated), the Potency in test [13] is 15.8 µM (active); in [1], 19.2 µM (active); in test [8], 1.66 µM (active). The Potency entry in [4] was “inactive”. Turning to `O=C(O)C1=CC(O)C(O)[C@H](O)C1` (some centres not stated), in [1], the Potency result was “inactive”. As for `C[C@H]1COC2=C1C(=O)C(=O)c1c2ccc2c1CCCC2(C)C`, the Potency entry in [13] and in test [4] was “inactive” in each case. Moreover, the Potency in [7] is 19 µM (active).

For the compound `CCNC(=O)CCCC=CC[C@@H]1[C@H](C=CC(O)CCc2ccccc2)[C@@H](O)C[C@@H]1O` (some centres not stated), the Potency result in test [1] was “inactive”. For `OCCn1cc(-c2ccc3c(c2)CCC3=NO)c(-c2ccncc2)n1`, the Potency entry in test [1] and in [4] was “inactive” in each case. Regarding `FC(F)(F)c1ccc(C=Cc2nc(COc3ccc(CCCCn4ccnn4)cc3)co2)cc1`, the Potency result in [1] and in test [4] was “inactive” throughout. Take `CCC(=C(c1ccc(O)cc1)c1ccc(OCCNC)cc1)c1ccccc1`: in test [1], the Potency entry is “inactive”. On to `CC=C(C(=CC)c1ccc(O)cc1)c1ccc(O)cc1`, for which the Potency entry in [1] and in [4] was “inactive” in each case. In the case of `CO[C@H]1C=CO[C@@]2(C)Oc3c(C)c(O)c4c(O)c(c(C=NN5CCN(C)CC5)c(O)c4c3C2=O)NC(=O)C(C)=CC=C[C@H](C)[C@H](O)[C@@H](C)[C@@H](O)[C@@H](C)[C@H](OC(C)=O)[C@H]1C`, the activity change, negative = inhibition in test [1] is -2.55% [at 12.4 µM].

On to `CN(CC=CC#CC(C)(C)C)Cc1cccc2ccccc12`, for which the Potency entry in test [1] and in [4] was “inactive” in each case. With `Oc1cc(O)cc(C=Cc2ccc(O)c(O)c2)c1`, the Potency result in test [1] and in [4] was “inactive” in each case.

`CN(C(Cc1ccc(OS(=O)(=O)c2cccc3cnccc23)cc1)C(=O)N1CCN(c2ccccc2)CC1)S(=O)(=O)c1cccc2cnccc12` (configuration not stated): the Potency result in test [1] and in [14] was “inactive” throughout. In addition, the Potency was 11.9 µM (active) in [4] and 7.31 µM (active) in [8].

`CN1CC(=O)N2C(Cc3c([nH]c4ccccc34)[C@H]2c2ccc3c(c2)OCO3)C1=O` (some centres not stated): the Potency entry in test [1] and in [4] was “inactive” throughout.
